Results reported in PubChem BioAssay (NCI).
Compounds without any hit were thinned out: in the full panel of roughly 83,000, 20% have a hit.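 Step 1: grow cells in 96-well plates. Step 2: add test compound at a single concentration. Step 3: incubate 48 h. Step 4: record percent growth.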 Activity calls are given as the source filed them. How the source made its calls: active means growth percent below 10; inactive means the rest.

Assays:
Assay in all cases: NCI-60 one-dose screen, 48 h (100 = growth as untreated, 0 = no growth, -100 = all killed)
Settings in all cases: 10 µM unless noted
[1] = test system: NCI-H23 lung
[2] = test system: NCI-H226 lung
[3] = test system: HOP-62 NSCLC
[4] = test system: NCI-H460 lung
[5] = test system: HOP-92 NSCLC
[6] = test system: NCI-H522 lung
[7] = test system: A549/ATCC NSCLC
[8] = test system: 786-0 renal
[9] = test system: COLO 205 colon
[10] = test system: DU-145 prostate
[11] = test system: K-562 leukemia
[12] = test system: MALME-3M melanoma
[13] = test system: MDA-MB-231 breast
[14] = test system: RXF 393 renal
[15] = test system: SF-268 CNS
[16] = test system: SF-295 CNS
[17] = test system: SF-539 CNS
[18] = test system: UACC-257 melanoma
[19] = test system: M14 melanoma
[20] = test system: NCI-H322M lung

Measured: growth

CCOC(=O)c1c2c(n3c1NCC3)-c1ccccc1C2=O
inactive: [1] 99% | [2] 99.6% | [3] 102% | [4] 107% | [5] 84% | [6] 36.2% | [7] 101% | [8] 94.3% | [9] 110% | [10] 100% | [11] 87.3% | [12] 89.9% | [13] 107% | [14] 102% | [15] 99.6% | [16] 96% | [17] 93.7% | [18] 95.7% | [19] 104%

C=C(CO)[C@@H]1CC[C@]2(COC3CCCCO3)CC[C@]3(C)[C@H](CC[C@@H]4[C@@]5(C)C=C(C=O)C(=O)C(C)(C)[C@@H]5CC[C@]43C)[C@@H]12 (some centres undefined)
active: [1] -63.6% | [2] -54.3% | [3] -86.8% | [4] -73.1% | [5] -92.5% | [6] -80.5% | [7] -77.4% | [8] -91.2% | [9] -60.2% | [10] -98% | [11] -60.7% | [12] -78.4% | [13] -58.4% | [14] -86.2% | [15] -83.2% | [16] -89.5% | [17] -90.1% | [18] -64.4% | [19] -65.5%

C/C(=C(/c1ccc(Cl)cc1)c1ccc(OCCCN(C)C)cc1)c1ccc(Cl)cc1
inactive: [1] 91.2% | [2] 108% | [3] 115% | [4] 72.7% | [5] 74.4% | [6] 99.7% | [7] 68.1% | [8] 86.8% | [9] 48.9% | [10] 95.5% | [11] 16.9% | [12] 96.4% | [13] 99.2% | [14] 77.6% | [15] 88.5% | [16] 110% | [17] 99% | [18] 103% | [19] 91.5%

O=C1Nc2ccc(F)cc2/C1=N/c1nnc(Sc2ccccc2)s1
inactive: [1] 87.4% | [2] 90.7% | [20] 103% | [3] 94.7% | [4] 95.6% | [5] 96.9% | [6] 77.2% | [8] 105% | [9] 119% | [10] 105% | [11] 79.7% | [12] 110% | [13] 87.1% | [14] 110% | [15] 94.2% | [16] 108% | [17] 88.5% | [18] 100% | [19] 99.2%

N#CCC1=NC(c2cccs2)=Nc2ccccc2S1
inactive: [1] 94.6% | [2] 82.4% | [20] 101% | [3] 89.6% | [4] 97.7% | [5] 71.7% | [6] 57.4% | [8] 98.6% | [9] 107% | [10] 109% | [11] 86.5% | [12] 99% | [13] 90.1% | [14] 105% | [15] 94% | [16] 103% | [17] 101% | [18] 94.4% | [19] 94%

Cc1cc(F)ccc1S(=O)(=O)Nc1cc(-c2c(O)ccc3ccccc23)c(O)c2ccccc12
inactive: [1] 16.7% | [2] 47.3% | [3] 80.1% | [4] 16.3% | [5] 19.1% | [7] 20.4% | [8] 76.2% | [9] 14.3% | [10] 41.7% | [11] 14.8% | [12] 15.3% | [13] 22.7% | [14] 27.1% | [15] 34.9% | [16] 41.8% | [18] 30.2% | [19] 18.2%
active: [6] -36.2% | [17] 6.5%

CSCCC(NC(=O)c1ccccc1)C(=O)N/N=C1\S/C(=C/c2ccc(Cl)cc2)C(=O)N1C (centres undefined)
inactive: [1] 90% | [2] 86.9% | [3] 33.9% | [4] 95.9% | [5] 70.8% | [6] 80.7% | [7] 79.9% | [8] 91.4% | [9] 101% | [10] 75.1% | [11] 41.6% | [12] 83.3% | [13] 75.6% | [14] 75.5% | [15] 74.1% | [16] 75.2% | [17] 93.5% | [18] 89.8% | [19] 86.6%

Oc1c(I)cc(-c2nc3ccccc3s2)cc1CN(Cc1ccccn1)Cc1ccccn1
active: [4] 1.59% | [5] 0.23% | [6] 4.12% | [7] 4.74% | [8] 2.78% | [17] 4.13% | [18] 0.435% | [19] -27.5%
inactive: [1] 18.3% | [2] 10.5% | [3] 15.7% | [9] 14.3% | [10] 28.1% | [11] 13.1% | [12] 11.5% | [13] 34.9% | [14] 33.3% | [15] 20.8% | [16] 18.5%

CCN1C(=S)N(CC)C2C1NC(=S)N2/N=C/C=C/c1ccccc1OC (centres undefined)
active: [4] 6.8% | [6] -11.3% | [17] -18.5%
inactive: [1] 24.1% | [2] 57% | [3] 39.2% | [5] 74.6% | [7] 17.7% | [8] 35.6% | [9] 10% | [10] 13.9% | [11] 10.2% | [12] 53.5% | [13] 11.5% | [14] 20.4% | [15] 56.4% | [16] 12.4% | [18] 53.6% | [19] 10.3%

COc1cc2oc(-c3cccc(NC(=O)c4ccc5c(c4)OCO5)c3)cc(=O)c2c(OC)c1OC
inactive: [1] 52.9% | [2] 65.7% | [3] 54.4% | [4] 27.2% | [6] 36.7% | [7] 51.3% | [8] 19.5% | [9] 68.1% | [10] 52.9% | [11] 17.4% | [12] 76.4% | [13] 64.3% | [14] 46.5% | [15] 48.1% | [16] 53.9% | [17] 57% | [18] 77.3% | [19] 49.3%
active: [5] -6.11%

O=C(NCc1ccc2c(c1)OCO2)NCC1CCCC(CNC(=O)NCc2ccc3c(c2)OCO3)C1 (centres undefined)
inactive: [1] 99.7% | [2] 100% | [3] 102% | [4] 101% | [5] 103% | [6] 89.4% | [7] 96.9% | [8] 97.6% | [9] 119% | [10] 108% | [11] 95.3% | [12] 108% | [13] 96.4% | [14] 106% | [15] 97.7% | [16] 101% | [17] 103% | [18] 104% | [19] 109%

O=C(Cn1nnc2ccccc21)Nc1ccc(-c2nc3ccccc3s2)cc1
inactive: [1] 80.7% | [2] 67.5% | [3] 101% | [4] 83% | [5] 73.1% | [6] 79.3% | [7] 93.6% | [8] 95% | [9] 105% | [10] 74% | [11] 55.2% | [12] 96.9% | [13] 94.7% | [14] 99.9% | [15] 92.4% | [16] 84.7% | [17] 71.2% | [18] 94.5% | [19] 90.6%

COc1ccccc1NC(=O)c1ccc(/C=C/C(=O)c2nccn2C)cc1
active: [1] -35.7% | [3] -49.5% | [4] -43.5% | [5] -24.3% | [6] -44.8% | [7] -0.305% | [8] -48.4% | [9] -53.1% | [10] -88.2% | [11] 2.11% | [12] -19.9% | [13] -27% | [14] -71.1% | [15] -61.3% | [16] -87.8% | [17] -90.6% | [18] -2.34% | [19] -61.2%
inactive: [2] 24.6%

CCOC(=O)c1c(C)nn(CC(O)c2ccccc2)c1NC(=O)Nc1cccc(F)c1 (centres undefined)
inactive: [1] 97% | [2] 85.4% | [3] 91.2% | [4] 93.6% | [5] 71.8% | [6] 81.8% | [7] 87% | [8] 88.7% | [9] 102% | [10] 94.3% | [11] 88.5% | [12] 101% | [13] 93% | [14] 85.2% | [15] 83.7% | [16] 78.9% | [17] 98.8% | [18] 91% | [19] 96.2%

CN(C)c1ccc(/C=C/C(=O)c2ccccc2)cc1
inactive: [1] 97.8% | [2] 99.9% | [20] 98.4% | [3] 81% | [4] 105% | [5] 88% | [6] 60.3% | [8] 88.8% | [9] 93.7% | [10] 95.9% | [11] 32% | [12] 82.5% | [13] 103% | [14] 93.8% | [15] 89.7% | [16] 92.7% | [17] 89.3% | [18] 62.9% | [19] 76%

O=C(N/N=C/c1ccc(Cl)cc1Cl)c1ccc2nc(-c3ccc(Cl)cc3)[nH]c2c1
inactive: [2] 99.3% | [5] 28.1% | [6] 63.2% | [10] 30.5% | [14] 18.9% | [15] 38% | [17] 37.1% | [18] 31.7% | [19] 19.7%
active: [1] -0.367% | [3] 8.05% | [4] -33.6% | [7] -26.7% | [8] -42.1% | [9] -23.9% | [11] 8.67% | [12] -58.7% | [13] 9.48% | [16] -49.3%
